# This is part of a sample that, as a whole, favours compounds with a hit. Of some 83,000 tested, about 20% had one in any assay.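 Interpretation: 100, growth as untreated; towards 0, rising growth inhibition; 0, no net growth; 0 to -100, cell death. Compounds scoring below 10 were considered active.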 Values without a mark were called inactive. Active and inactive are the calls of the source.
# Tested on: CCRF-CEM leukemia
# Test: NCI-60 one-dose screen, 48 h (100 = growth as untreated, 0 = no growth, -100 = all killed)
# Conditions: 10 µM unless noted
row,Compound,growth
1,COc1ccc(-c2nc(-c3ccccc3OCc3ccccc3OC)nc(C)c2C(C)=O)cc1,73.1%
2,[Ag].[Ag].[NH-]S(=O)(=O)c1ccc(N=Nc2cc(N=Nc3ccc(S([NH-])(=O)=O)cc3)c3c(NC(=O)C(Cl)Cl)cccc3c2OC(=O)C(Cl)Cl)cc1.[c-]1nccs1.[c-]1nccs1,44.7%
3,COc1cc(C2CC(c3cccc(Nc4ccnc5cc(Cl)ccc45)c3)=NN2c2ccccc2)cc(OC)c1OC (stereo not drawn),57.1%
4,CCCCCCCCCCCCCCCc1cc(O)ccc1[N+](=O)[O-],9.46% (active)
5,Nc1nc2c(c3ncccc13)C(c1ccccc1)Cc1ncccc1-2 (stereo not drawn),72.3%
6,O=C1/C(=C\c2cccn2C(=O)c2ccccc2)c2ccccc2N1c1c(Cl)cccc1Cl,14.3%
7,Cc1ccc(C2CC(c3cccs3)=NN2c2ccc(S(N)(=O)=O)cc2)s1 (stereo not drawn),80.6%
8,Nc1nc(N)c2c(n1)NC(c1sc(Cl)nc1Cl)CC(c1ccccc1)=N2 (stereo not drawn),38.9%
9,CCSc1ccc([C@@H]2[C@@H](O)C(=O)N2c2cc(OC)c(OC)c(OC)c2)cc1,11.9%
10,Cc1cc(C)c2c(n1)sc1c(Nc3ccc(OCc4ccccc4)cc3)ncnc12,86.6%
11,CCN(CC)C(Cl)=Nc1ccc(Cl)cc1,100%
12,Cc1nc2ccc(Nc3nc(N4CCOCC4)nc(N4CCN(C)CC4)n3)cc2n1Cc1ccccc1,79.9%
13,CC(=O)c1c(C)nc(-c2cc(C)cc(Cl)c2)nc1-c1cccc(Oc2ccccc2)c1,32.5%

# Source: PubChem BioAssay (NCI)
